# Results with a measured potency or affinity are listed apart. A number with no mark means an inactive call. No rule for the calls is given here.
# Assay: VEEV TC-83 cytopathic effect inhibitors, confirmation, cell-based, set 4 (AID 624063)
# Conditions: VEEV TC-83 infected cells; series mostly up to 25 µM; inhibition: at the top concentration
row,Compound,inhibition [%]
1,CCN1CCN(Cc2nc3ccccc3c(=O)n2-c2ccccc2F)CC1,-5
2,CC(C)(C)OC(=O)N1CCN(Cc2nc3ccc([N+](=O)[O-])cc3c(=O)n2-c2ccccc2F)CC1,1.6
3,CCN1CCN(Cc2nc3ccc(C(F)(F)F)cc3c(=O)n2-c2ccccc2F)CC1,20.2
4,O=C(NCc1ccco1)C1CCN(C(=O)c2cc3sccc3n2Cc2ccc(F)cc2)CC1,13.5
